CHO-K1 Ca ag – counter-screen for M1 agonists: effect in parental CHO-K1 cells. Fluo-8 calcium fluorescence; scaled to maximal ATP response, vehicle zero. activation, % at 3 µM. 0.48% of 360,000 active; in the data active means activation above about 15%;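 further: untransfected CHO-K1 host cells lacking M1 receptor as counterscreen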
CHRM1 antagonist – human CHRM1 antagonism | P11229 | CHO-K1 hM1, Fluo-8 calcium fluorescence, ACh EC80 antagonist | inhibition, % at 3 µM | 1.3% of 360,000 active | AID 588852;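 active means percent inhibition above its own plate's cutoff, namely the mean of that plate's compound wells plus 3 SD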;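 further: peak over basal fluorescence ratio during 140 s after agonist addition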
Target sequence (P11229 whole entry, looked up): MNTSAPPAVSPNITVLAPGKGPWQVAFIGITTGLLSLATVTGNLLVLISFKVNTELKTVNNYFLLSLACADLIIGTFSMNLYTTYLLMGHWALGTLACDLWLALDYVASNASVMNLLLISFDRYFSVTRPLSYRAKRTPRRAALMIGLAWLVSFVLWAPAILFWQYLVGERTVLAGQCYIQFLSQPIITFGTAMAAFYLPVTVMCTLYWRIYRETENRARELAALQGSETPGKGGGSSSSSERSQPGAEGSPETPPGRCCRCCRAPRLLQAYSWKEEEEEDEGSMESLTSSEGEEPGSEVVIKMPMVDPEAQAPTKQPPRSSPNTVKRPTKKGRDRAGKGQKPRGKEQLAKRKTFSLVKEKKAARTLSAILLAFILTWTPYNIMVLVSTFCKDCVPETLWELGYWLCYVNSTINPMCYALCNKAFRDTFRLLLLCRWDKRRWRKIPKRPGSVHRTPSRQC
CHO-K1 Ca PAM – nonselective activator or artifact in parental CHO-K1 calcium assay; activation, % at 3 µM; ATP EC20, Fluo-8 calcium fluorescence; 0% at ATP EC20, 100% at ATP max; 0.02% of 360,000 active;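 active means activation above the run cutoff, the mean activation of all test compounds plus 3 SD, cut at about 40% in these data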;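 further: peak over basal fluorescence ratio in a 140 s read after ATP addition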
CHRM1 PAM – potentiates human M1 receptor response to acetylcholine; P11229; CHO-K1 hM1, Fluo-8 calcium fluorescence, ACh EC20; 0% = ACh EC20, 100% = maximal ACh; activation, % at 3 µM; 0.088% of 360,000 active; in the data active means activation above about 19%, passing the limit was not always enough
M1 ag – agonists of human M1 muscarinic receptor; P11229; CHO-K1 hM1, Fluo-8 calcium fluorescence, agonist mode; 0% DMSO, 100% acetylcholine EC100; activation, % at 3 µM; 0.33% of 360,000 active;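 active means activation above the run's mean compound activation plus 3 SD, cut at about 16% in these data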;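 further: peak over basal fluorescence ratio within a 140 s kinetic read after compound addition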
CHO-K1 Ca antag – M1 antagonist counterscreen hit in parental CHO-K1 cells. ATP-induced calcium, Fluo-8 fluorescence. inhibition, % at 3 µM. 0.6% of 360,000 active. AID 602250;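 active means inhibition above a per-plate cutoff, the plate's mean sample inhibition plus 3 SD, cut at about 24% in these data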
Numbers stand for hits. Only some compounds are listed: those with a hit (about 2.3% of all), similar ones and a draw of the others.

Screening CC(C)(C)NC(=O)CN(Cc1cccs1)C(=O)CCN1CCc2ccccc21 returned CHO-K1 Ca ag inactive, CHRM1 antagonist inactive, CHO-K1 Ca PAM inactive, CHRM1 PAM inactive, M1 ag inactive and CHO-K1 Ca antag inactive.
CCc1ccc([C@@H]2C[C@H]3CN(Cc4ccccc4OC)C(=O)[C@]34CCCN24)cc1 was read as CHO-K1 Ca ag inactive, CHRM1 antagonist 47, CHO-K1 Ca PAM inactive, CHRM1 PAM inactive, M1 ag inactive and CHO-K1 Ca antag inactive.
Screening CN1CCN(C2Cc3ccc(F)cc3Sc3cc(F)c(Cl)cc32)CC1 (stereo unspecified) returned CHO-K1 Ca ag inactive, CHRM1 antagonist inactive, CHO-K1 Ca PAM inactive, CHRM1 PAM inactive, M1 ag inactive and CHO-K1 Ca antag inactive.
For N#Cc1cccc(NC(=O)c2cc(C3CCCCN3C(=O)c3cccs3)on2)c1 (stereo unspecified) the results were CHO-K1 Ca ag inactive, CHRM1 antagonist inactive, CHO-K1 Ca PAM inactive, CHRM1 PAM inactive, M1 ag inactive and CHO-K1 Ca antag inactive.
Screening Cc1oc(-c2cccc3ccccc23)nc1CN1CCN(c2ncnc3ccccc23)CC1 returned CHO-K1 Ca ag 23.0, CHRM1 antagonist inactive, CHO-K1 Ca PAM inactive, CHRM1 PAM inactive, M1 ag inactive and CHO-K1 Ca antag inactive.
Screening CC(=O)Nc1c(O)nc(SCC(=O)N2CCCCC2)[nH]c1=O returned CHO-K1 Ca ag inactive, CHRM1 antagonist inactive, CHO-K1 Ca PAM inactive, CHRM1 PAM 26.4, M1 ag inactive and CHO-K1 Ca antag inactive.
CC[N+](CC)(CC#Cc1ccccc1)CC#Cc1ccccc1 was read as CHO-K1 Ca ag inactive, CHRM1 antagonist 42, CHO-K1 Ca PAM inactive, CHRM1 PAM inactive, M1 ag inactive and CHO-K1 Ca antag inactive.
Nc1c(C(=O)N2CCCCCC2)oc2ccccc12 was read as CHO-K1 Ca ag inactive, CHRM1 antagonist inactive, CHO-K1 Ca PAM inactive, CHRM1 PAM inactive, M1 ag inactive and CHO-K1 Ca antag inactive.
CN(Cc1ccccc1)CC1CCCN(CCc2ccccc2F)C1 (stereo unspecified) was read as CHO-K1 Ca ag inactive, CHRM1 antagonist inactive, CHO-K1 Ca PAM inactive, CHRM1 PAM inactive, M1 ag inactive and CHO-K1 Ca antag inactive.
Screening CC(C)[C@@H]1CC[C@@H](C)C[C@H]1OC(=O)C[n+]1cc(-c2ccc(Cl)cc2)n2c1CCCCC2 returned CHO-K1 Ca ag inactive, CHRM1 antagonist 93.5, CHO-K1 Ca PAM inactive, CHRM1 PAM inactive, M1 ag inactive and CHO-K1 Ca antag inactive.
`Cc1cc(/C=C(/C#N)c2cccc(F)c2)c(C)n1-c1cccnc1` gave CHO-K1 Ca ag inactive, CHRM1 antagonist 33.6, CHO-K1 Ca PAM inactive, CHRM1 PAM inactive, M1 ag inactive and CHO-K1 Ca antag inactive.
Cc1ccc(CC(=O)Nc2ccncc2)cc1 was read as CHO-K1 Ca ag inactive, CHRM1 antagonist inactive, CHO-K1 Ca PAM inactive, CHRM1 PAM inactive, M1 ag inactive and CHO-K1 Ca antag 36.1.
Screening CCN(CC)CC(C)(C)COC(=O)c1oc2ccccc2c1C returned CHO-K1 Ca ag inactive, CHRM1 antagonist 32, CHO-K1 Ca PAM inactive, CHRM1 PAM inactive, M1 ag inactive and CHO-K1 Ca antag inactive.
Screening Cn1cnc(S(=O)(=O)N2CCCCC2c2cc(C(=O)Nc3ccc(F)c(Cl)c3)no2)c1 (stereo unspecified) returned CHO-K1 Ca ag inactive, CHRM1 antagonist inactive, CHO-K1 Ca PAM inactive, CHRM1 PAM inactive, M1 ag inactive and CHO-K1 Ca antag inactive.
Screening Cc1ccc(N/N=C(\C#N)C(N)=S)c(C)c1 returned CHO-K1 Ca ag inactive, CHRM1 antagonist inactive, CHO-K1 Ca PAM inactive, CHRM1 PAM inactive, M1 ag inactive and CHO-K1 Ca antag inactive.
CCOc1ccc(C(=O)NCCN2CCCCC2)c(OCC)c1 was read as CHO-K1 Ca ag inactive, CHRM1 antagonist inactive, CHO-K1 Ca PAM inactive, CHRM1 PAM inactive, M1 ag inactive and CHO-K1 Ca antag inactive.
For COc1ccc(C)c2sc(N3CCCC3)nc12 the results were CHO-K1 Ca ag inactive, CHRM1 antagonist inactive, CHO-K1 Ca PAM inactive, CHRM1 PAM inactive, M1 ag inactive and CHO-K1 Ca antag inactive.

Source: PubChem BioAssay
